TRHR enhancer: qHTS for Small Molecule Agonists and Allosteric Enhancers of Human TRH Receptor: Primary Screen for Enhancers. enhancement, % at 2 µM. TRHR cells, fluo-8 calcium fluorescence, EC20 TRH enhancement. actives 0.66% (n = 360,000). Thyrotropin-releasing hormone receptor (Homo sapiens), P34981; in the data active = enhancement above about 30%
Target sequence (P34981 whole entry, looked up): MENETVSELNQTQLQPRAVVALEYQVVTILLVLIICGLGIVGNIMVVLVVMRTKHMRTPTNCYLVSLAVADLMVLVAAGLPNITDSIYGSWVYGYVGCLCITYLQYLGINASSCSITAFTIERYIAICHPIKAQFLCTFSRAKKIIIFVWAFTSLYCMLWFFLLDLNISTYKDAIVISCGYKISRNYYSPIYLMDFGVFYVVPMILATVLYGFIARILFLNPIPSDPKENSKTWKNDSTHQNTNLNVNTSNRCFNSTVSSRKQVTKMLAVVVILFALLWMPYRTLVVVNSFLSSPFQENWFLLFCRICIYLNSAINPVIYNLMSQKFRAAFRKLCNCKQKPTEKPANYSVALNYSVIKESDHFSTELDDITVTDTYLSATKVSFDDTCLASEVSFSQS
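Enhancer read-out: after compound pinning and an initial kinetic agonist-mode read, an EC20 of TRH (10 nM final) was injected and fluo-8 calcium signal (Ex 480/Em 530) followed at 1 s/cycle for 100 cycles in TRHR-expressing cells.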
D1 agonist: Allosteric Agonists of the Human D1 Dopamine Receptor: qHTS. D(1A) dopamine receptor (Homo sapiens), P21728. HEK293 T-REx D1 cells, calcium flux, agonist mode. activation, % at 2 µM. actives 1% (n = 360,000)
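Agonism was scored from calcium flux recorded over 180 s (1 read/s) after pintool compound addition, following a 10-cycle baseline. Cells were inducible force-coupled HEK293 TREx D1, plated overnight at 30 C and loaded with no-wash calcium dye.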
D1 antagonist: Antagonist of Human D 1 Dopamine Receptor: qHTS; actives 3.2% (n = 360,000); D(1A) dopamine receptor (Homo sapiens), P21728; activity change, negative = inhibition, % at 10 µM; HEK293 TREx D1 cells, calcium flux, dopamine EC80; hits give low values; in the data active = activity change below about -30%
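Using tetracycline-induced force-coupled D1 Hek293 cells and a calcium dye, signals were followed for 180 s after compound, then for 180 s after EC80 dopamine, to detect inhibitors.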
D1 potentiator: Potentiators of Human D1 Dopamine Receptor: qHTS; D(1A) dopamine receptor (Homo sapiens), P21728; HEK293 TREx D1 cells, calcium flux, dopamine EC20 potentiation; potentiation, % at 10 µM; actives 0.036% (n = 360,000); in the data active = potentiation above about 30%
LDHA inh: qHTS assay for inhibitors of human lactate dehydrogenase. purified LDHA, NADH/diaphorase-resazurin fluorescence; hits give low values. activity change, % (values are at about 110 or 230 µM). actives 0.15% (n = 480,000); in the data active = activity change below about -30%
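Human LDH5 at 2 nM final in Tris HCl pH 7.4 with 0.06 mM NADH and 0.2 mM pyruvate, reacted 5 minutes at room temperature. Remaining NADH coupled via diaphorase/resazurin; resorufin fluorescence read at 0 and 20 minutes, normalized to enzyme-free and DMSO wells.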
TRHR ag: qHTS for Small Molecule Agonists and Allosteric Enhancers of Human TRH Receptor: Primary Screen for Agonists; Thyrotropin-releasing hormone receptor (Homo sapiens), P34981; TRHR cells, calcium flux fluo-8, FDSS agonist mode; activation, % at 2 µM; actives 0.18% (n = 360,000)
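Steps: seed TRHR cells overnight; add fluo-8 no-wash Ca dye, RT 30 min–1.5 h; record 10 s baseline; pin-transfer compounds; monitor fluorescence 1 cycle/s for the agonist window. Calcium increases flag candidate agonists.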
Hits are given with their value; 0 = inactive; - = no result given. Rows were chosen to be rich in hits. Some 3.6% of all compounds tested hit in one or more screens of this group. Rule as the data show it, unless noted: active = activation above about 30%; inactive = the rest.

SMILES	TRHR enhancer	D1 agonist	D1 antagonist	D1 potentiator	LDHA inh	TRHR ag
CCc1c(C)sc2c1CCN(C(=O)Nc1cc(OC)c(OC)c(OC)c1)C2c1ccccc1 (stereo unspecified)	0	0	-40	0	0	0
Cc1ccc(CC(=O)Nc2ccc(F)c([N+](=O)[O-])c2)cc1C	0	0	-35	0	0	0
CN(C)CCNC(=O)C(=O)Nc1cccc(N2CCCS2(=O)=O)c1	-	-	-	-	0	-
CSC1=NCCN1C(=O)Cc1ccc(-c2ccccc2)cc1	0	0	-40	0	0	0
O=C(CSc1nnnn1C1CC1)N1CCN(Cc2ccccc2F)CC1	0	0	-34	0	0	0
O=C(Nc1ccc(O)cc1)N1CCOCC1	0	0	-39	0	0	0
Cc1cccc(C)c1NC(=O)c1cnc2ccccc2n1	-	-	-	-	0	-
Cc1ccc2cc(CN(CC(C)C)C(=O)C3CCCO3)c(=O)[nH]c2c1 (stereo unspecified)	0	0	0	0	0	0
COc1ccccc1N1CCN(CC(=O)Nc2ccc(CN3CCCCC3)cc2)CC1	0	0	0	0	-46.1	0
O=C1/C(=C\c2cccc(O)c2O)SC(=S)N1Cc1ccccc1	0	0	0	0	0	0
Cc1ccc(CNc2nc(-c3ccco3)nn2C(=O)c2ccccc2[N+](=O)[O-])cc1	37	0	-62	0	0	0
Nc1nccnc1C(=O)NCCc1ccc(Cl)cc1	-	-	-	-	0	-
CC(=O)n1nc(-c2ccccc2)nc1NCc1ccc(N(C)C)cc1	39	0	0	0	0	0
CCOCCCNCc1cccc(OCc2ccccc2)c1	-	-	-	-	0	-
Cc1c(C(=O)NCc2ccco2)oc2c1/C(=N/O)CCC2	-	-	-	-	0	-
Nc1nc(-c2ccc(Cl)cc2)nn1C(=O)c1ccc(F)cc1	-	-	-	-	0	-
O=C(COc1ccc(Cl)cc1)NCCc1csc(-c2ccc(C(F)(F)F)cc2)n1	0	0	-35.9	0	0	0
O=C(OCc1ccccc1)N1CCC2CC1c1cc(N3CCCCC3)ccc12 (stereo unspecified)	-	-	-	-	0	-
CC1=NN(c2cccc([N+](=O)[O-])c2)C(=O)C1	0	43	0	0	0	0
N#Cc1c(NC(=S)NC(=O)c2ccccc2)sc2c1CCN(CCc1ccccc1)C2	0	48	0	0	-	0
COc1cc(C(CC(=O)Nc2ccccc2)N2Cc3ccccc3C2=O)cc(OC)c1OC (stereo unspecified)	-	-	-	-	0	-
COc1ccc(C(=O)Oc2ccc(/C=N/NC(=O)Cc3ccc([N+](=O)[O-])cc3)cc2)cc1	0	0	-32	0	0	0
CC(Sc1nnc(NCc2ccccc2)s1)C(=O)Nc1ccc2c(c1)C(=O)c1ccccc1C2=O (stereo unspecified)	0	0	-33	0	0	0
Cc1noc(C)c1C(=O)OCC(=O)c1cc(C)n(Cc2ccccc2Cl)c1C	0	0	-38	0	0	0
Cc1cc(C(=O)CSc2nnc3c(Cl)cc(Cl)cn23)c(C)n1C	0	0	-31	0	0	0
SMILES	TRHR enhancer	D1 agonist	D1 antagonist	D1 potentiator	LDHA inh	TRHR ag
CC(C)OC(=O)CSc1ncnc2c1cnn2Cc1ccccc1	0	0	0	0	0	0
NC(=O)c1ccc(NC(=O)CSc2nnc(C3CCCCC3)n2N)cc1	0	0	0	0	0	0
COc1ccc(C2C(C(C)=O)=C(C)N=c3s/c(=C\c4cc(C)n(C)c4C)c(=O)n32)c(OC)c1 (stereo unspecified)	0	121	0	0	0	53
Fc1ccc(-c2nn(-c3ccccc3)cc2CNCc2ccccc2)cc1	0	0	0	0	0	0
O=C(Nc1ccc(N2CCCCC2)c(Cl)c1)c1ncn[nH]1	0	39	0	0	0	0
CC1CCN(CCCNC(=O)C2CCC(CNS(=O)(=O)c3cccc4nsnc34)CC2)CC1 (stereo unspecified)	0	0	0	0	0	0
CC(=O)NCc1nc2cccnc2n1Cc1ccccc1	0	0	-31.9	0	0	0
O=C(COC(=O)C1(c2ccccc2F)CCCC1)Nc1ncc(C(F)(F)F)cc1Cl	0	0	-36	0	0	0
Cn1c(=O)oc2cc(S(=O)(=O)N3CCCC(C(=O)N4CCN(c5ccc(Cl)cc5)CC4)C3)ccc21 (stereo unspecified)	0	0	-33.6	0	0	0
COc1ccc(C(=O)c2sc(NCc3ccccc3)nc2N)cc1	-	-	-	-	0	-
O=C(COc1ncnc2c(Cl)cc(Cl)cc12)Nc1ccccc1F	-	-	-	-	0	-
CCCCC(CC)CO (stereo unspecified)	-	-	-	-	0	-
CC(Sc1nnc(Nc2ccccc2)s1)C(=O)Nc1nc(-c2ccccc2)cs1 (stereo unspecified)	0	0	-	0	0	0
CN(C)S(=O)(=O)c1ccc(-c2nc(C#N)c(NCCCn3ccnc3)o2)cc1	-	-	-	-	0	-
Cc1nc2nc(SCC(=O)NCc3ccc(F)cc3)nn2c(C)c1Cc1ccccc1	-	-	-	-	0	-
COC(=O)C(C)Oc1cc(Br)c(C=O)cc1OC (stereo unspecified)	-	-	-	-	0	-
O=C(CSc1nc2c(c(C(F)(F)F)n1)CCc1ccccc1-2)NC1CCCC1	-	-	-	-	0	-
COc1cccc2cc(C(=O)Nc3c(C)cccc3C)c(=O)oc12	-	-	-	-	0	-
CC(=O)c1ccc(NC(=S)NCCc2ccc(Cl)cc2)cc1	-	-	-	-	0	-
O=C(NC1CCCc2ccccc21)c1cc2c(s1)CCC2 (stereo unspecified)	-	-	-	-	0	-
COc1cccc(CCC(=O)Nc2nc(C)c(C)s2)c1OC	-	-	-	-	0	-
COc1cccc(NC(=O)C(Sc2nnc(-c3ccco3)n2N)c2ccccc2)c1 (stereo unspecified)	-	-	-	-	0	-
O=C(Nc1ccc(Cl)cc1)Nc1ccc(S(=O)(=O)Nc2ncccn2)cc1	0	0	-60	0	0	0
CCN(CC)c1ccc(C=Nc2ccc(F)cc2)cc1	-	-	-	-	0	-
CN1CCN(C(=O)CCCN2C(=O)/C(=C/c3ccc(Cl)cc3)SC2=S)CC1	0	0	-61	0	0	0
Cc1nc(CSc2ccc(C(=O)NC3CCCC(C(F)(F)F)C3)cc2)cs1 (stereo unspecified)	-	-	-	-	0	-
Nc1nc(C2CCOCC2)cs1	0	0	0	0	0	0

Screens deposited in PubChem by National Center for Advancing Translational Sciences (NCATS).
